Source: PubChem BioAssay AID641 (Vanderbilt High Throughput Screening Facility, 2007)
About 3,400 (5.9%) of roughly 58,000 compounds were called active. For the sample, actives were picked, then their nearest neighbours and some compounds at random. A number with no mark means an inactive call.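 How the source made its calls: active means luminescence count or its row- and column-corrected plate score outside the 99.7% band of the plate's sample wells, on either side; inactive means the rest.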

Biological target: D(1A) dopamine receptor (Homo sapiens) (UniProt P21728)
Sequence (P21728 whole entry, looked up): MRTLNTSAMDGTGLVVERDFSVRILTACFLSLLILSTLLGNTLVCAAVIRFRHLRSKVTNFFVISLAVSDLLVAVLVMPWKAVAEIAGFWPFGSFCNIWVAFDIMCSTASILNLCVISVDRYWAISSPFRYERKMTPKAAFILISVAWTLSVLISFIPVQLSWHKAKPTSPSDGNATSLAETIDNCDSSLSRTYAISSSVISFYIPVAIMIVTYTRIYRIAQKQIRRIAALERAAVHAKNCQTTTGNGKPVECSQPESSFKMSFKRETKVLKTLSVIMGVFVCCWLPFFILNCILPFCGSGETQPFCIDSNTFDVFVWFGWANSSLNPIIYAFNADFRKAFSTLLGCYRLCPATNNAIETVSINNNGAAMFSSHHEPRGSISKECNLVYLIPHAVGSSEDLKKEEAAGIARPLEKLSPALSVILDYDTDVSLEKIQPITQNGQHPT
Assay: D1 CRE-luciferase signal change, two-sided – cell-based, HEK293 D1, dopamine EC30, D1 allosteric modulator project, primary screen (AID 641)
Settings: dopamine EC30 potentiation, at 10 µM, actives deviate in either direction

SMILES	B-score
NC(=O)C1CC=CCC1C(=O)OCC(Cl)=C(Cl)Cl (stereo not drawn)	-0.419
Cc1ccccc1CN1CCN(CC(=O)NCc2ccccn2)C1=O	-0.577
CS(=O)(=O)N(CC(=O)N1CCOCC1)c1ccc2c3c(cccc13)CC2	1.66
COc1nc(OC)nc(N(C)CCO)n1	0.849
O=c1cc(CSc2ccccn2)nc(N2CCN(c3ccccc3)CC2)[nH]1	0.00444
CCN1CCN(C(=O)c2ccccc2N(C)S(=O)(=O)c2ccc(C)cc2)CC1	0.228
CCCc1nc(N)nc2c1C(=O)CC(C)(C)C2	14.2 (active)
Cc1cc(C)c(S(=O)(=O)NCCCN2CCOCC2)cc1Br	0.0527
CC(=O)Nn1cc2c(=O)n(C)c(=O)n(C)c2c1	0.00279
COc1cccc(-c2nnc(NC(=O)c3ccc(S(=O)(=O)N(CC(C)C)CC(C)C)cc3)o2)c1	-2.79 (active)
O=C(O)C1CC(=O)N(Cc2cccnc2)C1 (stereo not drawn)	-0.0843
O=C(OCc1ccccc1F)c1ccc2c(c1)OCCO2	0.452
CSC1=NCCN1C(=O)c1ccc(S(=O)(=O)N2CCOCC2)cc1	-0.521
CN(C)Cc1c(C#N)c2ccccc2n1C	-1.12
C=CCNC(=O)CCCOc1cccc(C)c1	0.267
COCCNC(=O)C(c1ccc(C)o1)N(Cc1ccccc1)C(=O)Cn1nnc2ccccc21 (stereo not drawn)	0.0616
COC(=O)Cn1c(=NC(=O)CSCC(=O)Nc2cc(C)on2)sc2ccccc21	-0.763
Cc1ccc(C)c(NC(=O)CSc2nnc(Cc3cccn3C)n2-c2ccc(F)cc2)c1	-0.0122
COCCOC(=O)C1=C(C)NC(=O)NC1c1ccc(Cl)cc1 (stereo not drawn)	-0.276
Cc1nc2cc(-c3ccc(F)cc3)nn2c(N2CCOCC2)c1C	3.86
COc1ccccc1N1CCN(Cc2ccc(OC)c3ccccc23)CC1	-0.325
O=C(c1cnn2ccccc12)N1CCc2ccccc21	-0.641
COc1ncnc2sc3c(c12)CCCC3	5.43 (active)
O=C(CCn1c(=O)[nH]c2ccccc2c1=O)NCCCN1CCN(c2cccc(Cl)c2)CC1	-1.82
COc1ccc(-c2cc(C(F)(F)F)nc(SCCC(=O)NCc3ccco3)n2)cc1	0.0331

SMILES	B-score
O=C(CSc1ncccn1)NCCc1ccccc1	0.879
COc1ccc(OC)c2sc(NC(=O)C3COc4ccccc4O3)nc12 (stereo not drawn)	1.13
CCCC(=O)N(CCc1ccccc1)Cc1nc2ccccc2c(=O)[nH]1	0.0641
CCOc1ccccc1C1CC(c2ccc(Cl)cc2)Nc2nc(N)nn21 (stereo not drawn)	1.36
Cc1ccc(-c2noc(CSc3nnnn3-c3ccccc3)n2)cc1	0.0126
Cc1cc(C)nc(SCc2ccccc2C#N)n1	1.42
O=C(Nc1c(Cl)cccc1Cl)C1CCC1	-0.785
CC1CCCCN1CC(=O)NCc1ccc2c(c1)OCO2 (stereo not drawn)	0.0178
CC1=C(C(N)=O)C(c2ccc3c(c2)OCO3)n2nc(-c3cccc(C)c3)nc2N1 (stereo not drawn)	0.00602
CCOc1ccc(Nc2oc(Cc3ccccc3)nc2C#N)cc1	3.11 (active)
CCOC(=O)C1=C(O)CSC1=Nc1cccc(Cl)c1	7.94 (active)
COc1ccc(CCN(C)C(=O)C2CCCN(Cc3ccc(OC)c(OC)c3)C2)cc1OC (stereo not drawn)	5.3 (active)
CCN(CC)C(=O)CSc1nnc(-c2cccc(OC)c2)o1	-0.393
CC(C)C(=O)Nc1c(C(=O)c2ccc(F)cc2)oc2ccccc12	1.66
c1csc(-c2cn3c(n2)SCC3)c1	-0.433
COc1ccc(C(=O)NCCc2ccc(S(N)(=O)=O)cc2)cc1OC	-0.0032
CCOCCc1c(O)nc(SCC(=O)NCc2ccco2)[nH]c1=O	1.04
CC(C)Nc1nc(N(c2ccccc2)c2ccccc2)nc(-n2ccnc2)n1	0.848
CN1CCN(Cc2c(O)ccc3c2oc(=O)c2ccccc23)CC1	-0.323
c1ccc(COc2nsnc2N2CCOCC2)cc1	5.03 (active)
CCOC(=O)c1c(C2CC2)csc1NC(=O)CSCc1c(C)noc1C	-3.6 (active)
O=C(CCC(=O)OCC(F)(F)C(F)F)NCc1ccccc1	0.31
O=C(COC(=O)c1ccc2c(c1)OCCO2)NCc1ccccc1	0.524
COc1ccc(N2CCN(CCNC(=O)CCN3C(=O)COc4ccccc43)CC2)cc1	-0.0397
CCC(=O)NC(=Nc1nc2ccccc2s1)NC(=O)CC	11.5 (active)

SMILES	B-score
COc1ccc(CCNC(=O)CCn2c(=O)oc3ccccc32)cc1OC	6.86 (active)
O=C(NCc1ccccn1)c1cc2ccccc2oc1=O	0.0147
CCOC(=O)c1c(NC(=O)CSc2nnc(CN3CCOCC3)n2C)sc2c1CCCC2	6.03 (active)
CCC/C(O)=C1\C(=O)CC(C)(C)CC1=Nc1ccccc1OC	0.24
CN(CCc1ccccn1)S(=O)(=O)c1ccc2c3c(cccc13)C(=O)N2	0.281
CCOC(=O)Cc1c(C)nc2c(C#N)c(C)nn2c1C	-0.671
O=C(C1CCCO1)N(Cc1ccccc1)c1ccccc1 (stereo not drawn)	0.947
COCCNC(=O)c1snc2ccc(Cl)cc12	0.741
O=c1c2c(nc3n1CCCCC3)sc1c(O)cccc12	-6.41 (active)
O=C(O)c1ccc(-n2cccc2)cc1O	-0.446
O=C(CN1CCN(c2nc(-c3ccccc3)cs2)CC1)NCc1ccc2c(c1)OCO2	-0.0459
COc1ccc(OC)c(NC(=O)Cn2c(=O)oc3ccccc32)c1	0.945
CCOC(=O)c1ccc(Nc2cc(C)nc3nc(C)nn23)cc1	0.18
O=C(O)Cc1ccc(NC(=O)c2cccs2)cc1	-1.14
Nc1ccc(-c2nnc(-c3ccc(-c4ccccc4)cc3)o2)cc1	-0.481
CCOc1cc(C(=S)N2CCOCC2)ccc1O	0.0105
CC(=O)Nc1ccc(-c2nn3c(C)nnc3s2)cc1C	0.141
C=CCNC(=O)C1CC=CCC1C(=O)O (stereo not drawn)	0.00169
Cc1cccc(NC(=O)CSC(N)=O)c1C	-0.0507
CCn1nc(NC(=O)c2ccco2)c2cc3ccc(C)cc3nc21	0.36
Oc1ccc(-c2csc(Nc3cccnc3)n2)cc1	6.13 (active)
Cc1occc1C(=O)Nc1nnc(C2CCCCC2)s1	0.299
O=C(c1ccco1)N1CCN(C(=O)C2CC(c3ccc(F)cc3)=NO2)CC1 (stereo not drawn)	-0.404
N#CC1=C(N)Oc2cc(O)ccc2C1C1CCCCC1 (stereo not drawn)	-0.438
CC(C)OC(=O)CN1C(=O)c2ccccc2C1=O	0.49

SMILES	B-score
CCOc1ccc(Cn2c(SCCCCC#N)nc3c2c(=O)n(C)c(=O)n3C)cc1OCC	10.1 (active)
O=C1CC(N2CCN(C(c3ccccc3)c3ccccc3)CC2)C(=O)N1 (stereo not drawn)	-0.246
Cc1nc(N2CCN(c3ncccn3)CC2)c2oc3ccccc3c2n1	3.11
O=C(O)CSCc1nc2ccccc2s1	-0.539
O=c1cc(-c2ccccc2)nc(N2CCCCC2)[nH]1	4.97 (active)
CC(=O)Nc1ccc(S(=O)(=O)N2CCSCC2)cc1	-0.0119
CCCNS(=O)(=O)c1ccc2c(c1)CCCN2C(C)=O	-1.43
C=CCc1cccc2cc(C(=O)N3CCN(C(=O)OCC)CC3)c(=O)oc12	-0.147
COC(=O)Nc1ncc(CN2C(=O)c3ccccc3C2=O)s1	3.19 (active)
CCOc1ccc2nc(NCCNS(=O)(=O)c3ccccc3)c(C#N)cc2c1	0.768
CN1C(C)(C)CC(NC(=O)CCC(=O)NC2CC(C)(C)N(C)C(C)(C)C2)CC1(C)C	0.00629
CNC(=O)CN1C(=O)c2ccccc2S1(=O)=O	0.686
Cn1cc(S(=O)(=O)N2CCC(Cc3ccccc3)CC2)c(=O)n(C)c1=O	0.229
Cc1ccc(-c2noc(-c3ccccc3C(=O)NCC3CCCO3)n2)cc1 (stereo not drawn)	-0.376
Cc1ccc2nc(NCCCNC(=O)c3cnccn3)c(C#N)cc2c1	0.787
COc1ccc(C(=O)n2nc(-c3ccc(C)cc3)nc2N)cc1OC	0.0973
C=C1c2cc(CC)ccc2NC(=O)N1c1ccc(C)cc1	-1.84
COc1ccc(Nc2cc(C)nc(-n3nc(C)cc3C)n2)cc1	7.36 (active)
CCN(CC)S(=O)(=O)c1cccc(C(=O)Nc2cc(C)nn2-c2nc(C)cc(C)n2)c1	0.0356
COc1ccc(OC)c(C(=O)c2coc3ccc(OC)cc23)c1	0.803
CCCOC(=O)Nc1sc2c(c1C(=O)OCC)CCC2	-0.0171
CCCSc1nc2c(c(=O)[nH]c(=O)n2C)n1CCc1ccccc1	18 (active)
COc1ccc(CCNC(=O)c2ccco2)cc1	1.58
